Assay results from PubChem BioAssay (NCI).
About 83,000 compounds went through this panel and 20% of them were active in at least one assay; those are over-represented in the sample as a whole.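 Growth was measured after 48 h exposure to one concentration of compound in 96-well plates. Values under 10 count as active.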 Unmarked numbers belong to inactive results. Active and inactive are the calls of the source.

Tested on: HS 578T breast
Assay: NCI-60 one-dose screen, 48 h (100 = growth as untreated, 0 = no growth, -100 = all killed)
Details: 10 µM
Experimental: Growth inhibition of the HS 578T human tumor cell line is measured as a screen for anti-cancer activity. Cells are grown in 96 well plates and exposed to the test compound for 48 hours. Compounds are tested at a single concentration, which is 10^-5 M for most compounds. The reported endpoint is percent growth (GI% or GIPRCNT), where numbers from 0 - 100% represent growth inhibition, and numbers from -100% - 0 represent cell death. For example, a value of 40 represents 60% growth inhibition. A value of 0 means no net growth occurred over the course of the experiment. A value of -40 indicates 40% of cells at the beginning of the experiment died by the end of the experiment. A value of -100 means all cells are dead at the end of the experiment.
NCI-60 Human Tumor Cell Lines Screen was performed using the standard one-dose NCI protocol, which is described in more detail at https://dtp.cancer.gov/discovery_development/nci-60/default.htm.
Compounds with GIPRCNT values below 10 were considered active. Activity score was based on GIPRCNT using the following formula: […]
Score is 0 for GIPRCNT values of 100 or above, 50 for GIPRCNT values of 0, and 100 for GIPRCNT values of -100.

Row | Compound | growth
1 | CCCCCCCCCCN=C(c1ccc(N(C)C)cc1)c1ccc(N(C)C)cc1 | 26.7%
2 | Cn1c([N+](=O)[O-])cnc1C=C1C(=O)c2ccccc2C1=O | 26.4%
3 | O=[N+]([O-])C1CC2C=CC1C2 (stereo not given) | 97.9%
4 | Cc1ccc(C)c2c1sc1nc3n[nH]c(N)c3c(=N)n12 | 107%
5 | Nc1nc2c(nnn2C2CC(O)C(CO)O2)c(=O)[nH]1 (stereo not given) | 75.4%
6 | COc1ccc(/C=C(\c2cc(OC)c(OC)c(OC)c2)c2nnc(-c3cccs3)o2)cc1 | 43.6%
7 | CCOc1nc(-c2ccccc2)cc2c(O)c(C(=O)N/N=C/c3ccc(OC)cc3)[nH]c(=O)c12 | 96.8%
8 | Cn1c([N+](=O)[O-])cnc1/C=C1\Oc2ccc(Br)cc2C1=O | -17.8% (active)
9 | CCOC(=S)Sc1ccc([N+](=O)[O-])cc1[N+](=O)[O-] | 98%
10 | C=CCOc1ccc2c(c1)CC=C1[C@@H]2CC[C@]2(C)C(=O)/C(=N/O)C[C@@H]12 | 99.2%
11 | O=C(O)CNS(=O)(=O)c1ccc(OCCOc2ccc(S(=O)(=O)NCC(=O)O)cc2)cc1 | 99.4%
12 | COc1cc(CSc2nc3ccc(Cl)cc3c(=O)n2-c2ccccc2)cc(OC)c1OC | 90.3%
13 | C[N+]1(CC2CO2)CCCCCC1 (stereo not given) | 114%
14 | Cc1cc(C)c(/C=C2\C(=O)Nc3ccc(NC(=O)CCCCCCC(=O)NO)cc32)[nH]1 | 21.6%
15 | CCOC(=O)c1sc(NC(=O)c2cc(OC)c(OC)c(OC)c2)nc1C | 80.8%
16 | C[C@@H]1N=C(c2ccc(Br)cc2)Nc2nc3ccccn3c2C1=O | 71.3%
17 | COc1c(-c2c3sc(=O)[nH]c3nc3c2c(=O)[nH]n3C(C)C)cc2c(c1OC)OCO2 | 99.2%
18 | Nc1ccc(Sc2ccc3c4c2cccc4c(=O)n2c4ccccc4nc32)cc1 | 59.6%
19 | Cc1nc(Nc2nc3ccccc3o2)nc(-c2cccc([N+](=O)[O-])c2)c1C(=O)Nc1ccc(F)c(Cl)c1 | 4.55% (active)
20 | COC(=O)C1(C(=O)OC)C2C(=O)C3C(C21)C3(C(=O)OC(C)(C)C)C(=O)OC(C)(C)C (stereo not given) | 97.9%

Row | Compound | growth
21 | COc1cc(-c2cc(/C=C/C(C)=O)[nH]n2)cc(OC)c1OC | 91.8%
22 | CCCCc1ccc(NC(=O)N(CCCl)N=O)cc1 | 111%
23 | O=[N+]([O-])c1ccc(-c2nc(-c3ccccc3)c(-c3ccccc3)n2-c2ccccc2)cc1 | 20.5%
24 | CCCCC(CC#N)(CCC)CCC | 113%
25 | CN(C)Cc1cccs1 | 102%
26 | CCOC(=O)/C(C#N)=C(/C)C1CC1 | 107%
27 | COc1nc2c(c(=O)[nH]1)C(c1ccc(Oc3ccnc4cc(Cl)ccc34)c(OC)c1)C=C(c1cc(OC)c(OC)c(OC)c1)N2 (stereo not given) | 98.3%
28 | C=CCn1c(C)nc2cc(Nc3nc(Nc4ccc5nc(C)n(CC=C)c5c4)c4ccccc4n3)ccc21 | -48.1% (active)
29 | CCCn1c(=O)c2c(nc(-c3cccc(OCCCCl)c3)n2C)n(CCC)c1=O | 31.4%
30 | N#C/C(=C/c1cc([N+](=O)[O-])ccc1Cl)C(N)=O | 113%
31 | C[C@@H]1C(=O)N(C[C@H](Cc2ccccc2)NC(=O)OCc2ccccc2)[C@]1(Cc1ccccc1)C(=O)OCc1ccccc1 | 78.8%
32 | COc1cc(C(c2c[nH]c3ccccc23)N2CCCC2)ccc1OCc1ccccc1 (stereo not given) | 57.2%
33 | CC(C)=C1CCC(C)C/C1=N\N=C(N)N (stereo not given) | 105%
34 | COc1cccc(C(=O)NNc2nc(N3CCN(C4CCCCC4)CC3)nc(N3CCN(C(c4ccccc4)c4ccccc4)CC3)n2)c1 | 74.2%
35 | Cn1cnc([N+](=O)[O-])c1/C=C1\Oc2ccc(Cl)cc2C1=O | 104%
36 | Cc1ccc(C)c(S(=O)(=O)NC2c3ccccc3Oc3ccccc32)c1 | 107%
37 | CC(=O)/C(=C\c1ccc(Cl)cc1)c1ccccc1 | 23.8%
38 | O=C(O)c1ccc(CNc2ccc(C(=O)CCl)cc2)cc1 | 87.4%
39 | O=c1oc2cc(OS(=O)(=O)C3CC3)ccc2c2c1CCCCCC2 | 106%
40 | COc1ccc(C(=O)n2nc(CC(=O)NCc3ccccc3)nc2N)cc1 | 103%
